Data as given in PubChem BioAssay AID492948 (National Center for Advancing Translational Sciences (NCATS), 2010).
Inconclusive results are not listed. The source made the active and inactive calls. Calls follow the shape of the dose curve; as a rule, active = well fitted activation curve with a large enough effect; inconclusive = small, poorly fitted or top-dose-only effect; inactive = no such curve, though single readings can be large or run the other way.

Experiment: qHTS Assay for Agonists of the Relaxin Receptor RXFP1: V1B Hit Validation;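 also: counter-screen in HEK293 cells expressing V1B rather than RXFP1 for selectivity; nearly all actives have a fitted effect of over 65% in size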;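 as to activation: cAMP accumulation with PDE4 inhibitor Ro 20-1724 present during compound exposure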
Details: HEK293 V1B cells, cAMP TR-FRET, 30 min; series mostly up to 115 µM
How it was run: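 HEK293 cells (2000/well) were exposed to compounds for 30 min at 37C with PDE4 inhibitor Ro 20174. cAMP was read by TR-FRET after lysis, normalized to buffer and 29 nM porcine relaxin, and EC50 was fitted by Hill equation.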
Potency is read from the fitted curve at half-maximal effect.

Compound | Potency
COc1cccc(C(=O)CSc2nnc(-c3cc(OC)cc(OC)c3)o2)c1 | 10.9 µM (active)
O=C(O)c1ccc(N2C(=O)c3cccc4c(C(=O)O)ccc(c34)C2=O)cc1 | 47.3 µM (active)
NS(=O)(=O)c1ccc(CCNC(=O)C2CCN(c3ncnc4c3nc3n4CCCCC3)CC2)cc1 | 38.9 µM (active)
O=C(O)c1ccc(N=C2NC(=O)C(CO)(CO)S2)cc1 | inactive
Cc1cc(C)nc(NS(=O)(=O)c2ccc(NC(=O)c3nn(-c4ccccc4)ccc3=O)cc2)n1 | 15.5 µM (active)
Cc1ccc2[nH]c3c(=S)nc[nH]c3c2c1 | 6.15 µM (active)
CN(Cc1ccccc1)C(=O)c1ccccc1NC(=O)c1ccco1 | inactive
C=CCNc1ncnc2c1ncn2C1OC(CO)C(O)C1O (configuration not stated) | inactive
Cc1cc(NC(=O)c2ccccc2F)nc2c1c(=O)oc1ccccc12 | 21.8 µM (active)
CC(=O)Nc1ccc(NC(=O)CSc2ccc3nnc(-c4cccnc4)n3n2)cc1 | 13.8 µM (active)
CCC1(C)Cc2c(sc3c2c2ncnn2c2nnc(SCC(=O)NCc4ccco4)n32)CO1 (configuration not stated) | 13.8 µM (active)
COc1ccc(CN2C(=O)c3cccnc3C2=O)cc1S(=O)(=O)NC1CCCCC1C (configuration not stated) | 38.9 µM (active)
Cc1ccc(C(=O)Nc2cccc(C(F)(F)F)c2)cc1NC(=O)c1cnnc2ccccc12 | inactive
CC1CCCCN1C(=O)c1ccccc1NC(=O)c1ccco1 (configuration not stated) | inactive
CCc1ccc(-c2nc3ccc(Br)cc3c(C(=O)O)c2C)s1 | 3.46 µM (active)
O=C(Nc1ccccc1C(=O)O)c1ccc(NC(=O)C2CC2)cc1 | inactive
COc1ccc(S(=O)(=O)N2CCOCC2)cc1NC(=O)CSc1ncnc2ccccc12 | 13.8 µM (active)
O=C(Nc1cccc(C(F)(F)F)c1)c1ccccc1NC(=O)C1CCCCC1 | inactive
O=C(Nc1ccccc1C(=O)Nc1ccc(F)cc1)c1ccco1 | inactive

Compound | Potency
CC(=O)Nc1ccc(S(=O)(=O)NCc2cc(=O)n(C)c(=O)n2C)cc1 | 30.9 µM (active)
CCOC(=O)c1sc(=NC(=O)c2ccc(S(=O)(=O)N(C)c3ccccc3)cc2)n(C)c1C | 30.8 µM (active)
O=C(CCc1nnc2ccc(N3CCC4(CC3)OCCO4)nn12)NCc1ccc(F)cc1 | 38.9 µM (active)
CCOC(=O)C1CCN(C(=O)c2cc3c(=O)n4ccccc4nc3s2)CC1 | 43.6 µM (active)
O=C(Nc1ccccc1C(=O)N1CCNCC1)c1ccco1 | inactive
COc1ccc(OC)c(CNC(=O)C2CCN(C(=O)N(C)C)CC2)c1 | inactive
O=C(Nc1ccccc1C(=O)N1CCOCC1)c1ccco1 | inactive
COc1ccc(CC(=O)N/N=C/c2cccnc2)cc1OC | inactive
CCN(CC)CCCN1C=C2C(=O)C(C)(OC(=O)C3CCCC3)C(=O)C=C2C=C1c1ccsc1 (configuration not stated) | inactive
O=C(OCc1nc2ccsc2c(=O)[nH]1)c1cccc(S(=O)(=O)N2CCOCC2)c1 | 34.6 µM (active)
O=C(O)CCSc1ccc2ccccc2n1 | 6.15 µM (active)
CCc1cc2cc3c(cc2nc1SCC(=O)Nc1nccs1)OCO3 | 19.4 µM (active)
Cn1c(=O)c2sccc2n2c(CCCC(=O)NCc3ccco3)nnc12 | 34.6 µM (active)
Nc1cc2ccncc2c2ccccc12 | inactive
NC(=S)c1cc2ccc(O)cc2oc1=O | 4.35 µM (active)
Cc1ccc(CN(C)C(=O)c2ccccc2NC(=O)c2ccccc2)o1 | inactive
CCN(CC)S(=O)(=O)c1ccc(N2CCOCC2)c(NC(=O)c2cccc(C#N)c2)c1 | 47.3 µM (active)
CN(C)c1ccc(NC(=O)C2C3C=CC(C3)C2C(=O)O)cc1 (configuration not stated) | inactive
